DT40 TDP1 CPT – qHTS for Inhibitors of human tyrosyl-DNA phosphodiesterase 1 (TDP1): qHTS in cells in presence of CPT; actives 12% (n = 420,000); Potency, µM (doses to about 46.2 µM), without a hit: at the top dose activity change, negative = growth inhibition, usual class: inhibitors; chicken DT40 Tdp1-/-;hTDP1 cells + 20 nM CPT, ATP luminescence, 48 h; note: potency is the fitted concentration of half-maximal effect; % is set by controls: 0 for no effect and ±100 for the full control effect; nearly all actives have a fitted effect of over 55% in size
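Chicken DT40 Tdp1-/- cells stably complemented with human TDP1 were seeded at 400 cells/well in medium containing 20 nM camptothecin, exposed to pin-transferred compounds, and grown at 37 °C for at least 48 hr. Viability was read as ATP luminescence.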
IL-1B inflam inh – qHTS for Inhibitors of Inflammasome Signaling: IL-1-beta AlphaLISA Primary Screen; activity change, % at 57.5 µM; THP-1 LPS/ATP IL-1B secretion, AlphaLISA, 16 h; active compounds read low; actives 4.7% (n = 360,000); in the data active = activity change below about -50%; inconclusive = mostly about -30% to -49%; note: % is set by controls: 0 for no effect and ±100 for the full control effect
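Secreted IL-1B measured by AlphaLISA bead assay after 16 h compound exposure of THP-1 cells; compounds (final up to 57.5 uM) added 1 h before LPS (250 ng/mL) and ATP (1.25 mM) stimulation; lower signal means less secretion.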
D3 ag – qHTS of D3 Dopamine Receptor Agonist: qHTS. max activation, %. AID 652048, 2013. D3R DiscoveRx beta-arrestin cells, luminescence, 90 min. D(3) dopamine receptor (Homo sapiens), P35462. actives 0.58% (n = 410,000); in the data active = max activation above about 30%; note: 0% is about no effect
Target sequence (P35462 whole entry, looked up): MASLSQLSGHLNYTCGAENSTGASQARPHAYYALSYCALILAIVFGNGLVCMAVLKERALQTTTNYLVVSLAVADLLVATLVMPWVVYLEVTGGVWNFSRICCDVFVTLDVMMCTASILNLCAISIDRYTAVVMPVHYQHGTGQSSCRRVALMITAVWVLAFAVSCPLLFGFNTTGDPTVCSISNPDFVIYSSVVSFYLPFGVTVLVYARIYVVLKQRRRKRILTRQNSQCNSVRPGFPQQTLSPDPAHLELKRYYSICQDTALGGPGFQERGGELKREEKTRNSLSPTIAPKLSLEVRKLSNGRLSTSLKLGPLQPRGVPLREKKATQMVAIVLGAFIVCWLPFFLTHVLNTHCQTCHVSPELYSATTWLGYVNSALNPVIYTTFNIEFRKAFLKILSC
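Cells at 1500/well, incubated overnight, then treated with pinned compounds (dopamine as control) for 90 min at 37 degrees C. DiscoveRx reagent added for 30 - 60 minutes at room temperature; luminescence read.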
DT40 TDP1 no CPT – qHTS for Inhibitors of human tyrosyl-DNA phosphodiesterase 1 (TDP1): qHTS in cells in absence of CPT; DT40 Tdp1-/- hTDP1 cells, no CPT, ATP luminescence, 48 h; Potency, µM (highest dose often 46.2 µM), without a hit: at the top dose activity change, negative = growth inhibition, most hits filed as inhibitors; actives 15% (n = 420,000); note: potency is the fitted concentration of half-maximal effect; % is set by controls: 0 for no effect and ±100 for the full control effect; nearly all actives have a fitted effect of over 55% in size
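A cellular qHTS used chicken DT40 cells lacking endogenous Tdp1 but carrying stably transfected human TDP1. Compounds were applied without camptothecin, and cell growth kinetics were judged by ATP-dependent luminescence after ≥48 hr.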
DRD3 antagonist – qHTS of D3 Dopamine Receptor Antagonist: qHTS. D(3) dopamine receptor (Homo sapiens), P35462. D3R cells, DiscoveRx beta-arrestin luminescence, antagonist mode; active compounds read low. max response, negative = inhibition, %. actives 2.5% (n = 360,000); in the data active = max response below about -50%; inconclusive = no clear call, values can overlap the other calls; note: % is set by controls: 0 for no effect and ±100 for the full control effect
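Cells plated overnight at 1500 cells/well, then exposed to library compounds with dopamine controls for 90 minutes at 37 degrees C. DiscoveRx reagent added for 30–60 minutes at room temperature; luminescence read, quantitative HTS format.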
ClpP mod – qHTS Assay for Activators of ClpP; ATP-dependent Clp protease proteolytic subunit (Bacillus subtilis (strain 168)), P80244; purified B. subtilis ClpP, FRET peptide cleavage, 20 min; Potency, µM (doses to about 57.5 µM), without a hit: at the highest dose activity change, negative = active; actives 1.9% (n = 340,000); AID 651965, 2013; active = well fitted falling curve with a large enough effect; inconclusive = small, poorly fitted or top-dose-only effect; inactive = no such curve, though single readings can be large or run the other way; note: potency is the fitted concentration of half-maximal effect; the source files actives as falling curves though it sought activators and does not explain the sign; nearly all actives have a fitted effect of over 65% in size
Target sequence (P80244 whole entry, looked up): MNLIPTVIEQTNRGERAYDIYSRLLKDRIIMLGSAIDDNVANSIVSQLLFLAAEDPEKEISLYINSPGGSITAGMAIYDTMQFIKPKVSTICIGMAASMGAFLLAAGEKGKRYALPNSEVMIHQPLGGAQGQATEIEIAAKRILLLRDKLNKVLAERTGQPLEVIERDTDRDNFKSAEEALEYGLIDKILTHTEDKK
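Buffer: 100 mM Tris/HCl pH8, 100 mM KCl, 0.05% low protease BSA, 2.5% glycerol, 0.01% Tween-20. ClpP 10 microg/mL final; 20 min RT; delta FRET normalized to ADEP and DMSO controls.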
An asterisk follows results filed as active; ? = inconclusive; · = no result shown; ! = not confirmed by another sample. Only some compounds are listed: those with a hit (about 21% of all), similar ones and a draw of the others. Unless noted, calls come from the whole dose curve; as a rule, active = well fitted inhibition curve with a large enough effect; inconclusive = small, poorly fitted or top-dose-only effect; inactive = flat fitted curve, though single readings scatter.

SMILES | DT40 TDP1 CPT | IL-1B inflam inh | D3 ag | DT40 TDP1 no CPT | DRD3 antagonist | ClpP mod
CC(C)(C)OC(=O)NCCCCCNC(=O)c1ncn(Cc2ccccc2)c1C(=O)NCCCCCNC(=O)OC(C)(C)C | ? | -13 | -28 | 16µM* | -26 | 1%
NC(=O)C1Cc2ccccc2CN1S(=O)(=O)c1ccc(Cl)s1 (stereo not given) | ? | -9 | 6 | -19% | -13 | ·
Cc1cccc(C)c1NC(=O)CN1CCC(Cc2ccccc2)CC1 | 21µM* | 18 | -9 | 13µM* | -69* | 1%
Cc1ccc(NC(=O)CSc2nc3ccccc3n2CC(=O)N(C)C2CCCCC2)cc1C | ? | · | 0 | 18µM* | · | 4%
Cc1cc(C)c(NC(=O)CSc2nc3ccc(N4C(=O)c5ccccc5C4=O)cc3s2)c(C)c1 | 0% | 14 | 6 | -15% | 6 | ·
O=C(NC(=S)Nc1ccccc1N1CCOCC1)c1ccccc1F | ? | -8 | -4 | ? | 17 | -1%
Cc1cc(NC(=O)CSc2nc(N)c(NC(=O)c3ccco3)c(=O)[nH]2)no1 | -7% | -2 | 4 | 25% | 6 | 0%
N#CC(C#N)=C1C=CC=CN1/C(=C\c1ccccc1Cl)C(=O)c1ccccc1 | 0.58µM* | -73* | -13 | 1.2µM* | -104* | 5%
O=C(NC1CCCCC1)c1ccc2c(c1)OCCO2 | ? | -2 | -12 | -16% | -12 | ·
CC(=O)c1ccccc1OCCOCCOCCOc1ccccc1C(C)=O | 18µM* | -16 | -4 | ? | -6 | 0.89µM*
COc1cccc(CNC(=O)CCNC(=O)c2ccccc2OC)c1 | -4% | -3 | -6 | 5% | -17 | 1%
CN(C)c1ccc(C(=O)N=c2sccn2C)cc1[N+](=O)[O-] | 16% | ? | 3 | 4% | -27 | 3%
CC(C)c1cnc2c(c1SCC(=O)O)c(=O)n(C)c(=O)n2C | 1% | · | 0 | 6% | · | -25%
Cc1ccc(C)c(S(=O)(=O)N2CCN(C(=O)CCc3nc4ccccc4c(=O)[nH]3)CC2)c1 | 21µM* | 19 | -2 | 21µM* | -14 | -1%
COC1C=CC(CNC(=O)c2cc3c(=O)n4cccc(C)c4nc3n2C)(OC)O1 (stereo not given) | 16µM* | -11 | -3 | -15% | ? | 4%
Cc1ccc(CSc2ccc3nnc(-c4ccccn4)n3n2)cc1 | 12µM* | -10 | 5 | 16µM* | 16 | 2%
CCOC(=O)N1CCC(N2Cc3cccc(C(=O)NC(C)c4ccc5c(c4)OCCO5)c3C2=O)CC1 (stereo not given) | ? | -22 | -7 | 23µM* | 6 | -4%
CCCOc1ccc(-c2nc(OCC)c3ccccc3n2)cc1 | -28% | 41 | 14 | -15% | 27 | 32µM*
COc1ccc(C)cc1NC(=O)CN(c1ccccc1)S(=O)(=O)N(C)C | -21% | · | -1 | -27% | · | 1%
COc1ccc2[nH]cc(C(=O)CNc3nccs3)c2c1 | ? | · | · | 7.9µM* | · | -10%
CCOc1ccccc1CNC(=O)c1cc2oc3ccccc3c2n1CC | 26µM* | ? | 8 | 18µM* | -20 | 32µM*!
Cc1ccc2ccc3cccnc3c2n1 | 0.92µM* | 91 | -3 | 1µM* | -19 | ·
CCOC(=O)C1CCN(C(=O)Cn2ncc3c4ccccc4n(Cc4ccccc4)c3c2=O)CC1 | 8.2µM* | · | -12 | 7.3µM* | · | 4%
Cc1ccc2cccc(OCC(=O)N(C)CC(=O)Nc3ccc(F)cc3)c2n1 | -20% | -6 | 0 | -8% | -18 | -23%
C=CC(=O)Oc1ccc(N2Cc3ccccc3C2=O)cc1 | 3.7µM* | 0 | -2 | 4.6µM* | -64* | -2%
SMILES | DT40 TDP1 CPT | IL-1B inflam inh | D3 ag | DT40 TDP1 no CPT | DRD3 antagonist | ClpP mod
OC(COc1ccc(F)cc1Cl)CN1CCC(Cc2ccccc2)CC1 (stereo not given) | ? | -61* | -20 | 21µM* | -79* | 2%
N#Cc1ccccc1Cn1c(=O)n(-c2cccc(C(F)(F)F)c2)c(=O)c2sccc21 | ? | · | 0 | -26% | · | -2%
CN(CCC(=O)Nc1ccc(Cl)cc1)Cc1ccccc1 | -21% | -9 | -23 | ? | -97* | ·
CN(c1ccccc1)S(=O)(=O)c1ccc(C(=O)N2CCCC2)cc1 | -23% | 29 | 3 | -29% | 9 | 1%
CN(C)C(=O)CN1C(=O)NC2(CCCc3ccccc32)C1=O (stereo not given) | -4% | -10 | -5 | 21% | -13 | 0%
CCOC(=O)[C@]12CCCC=C1N(Cc1ccc(Cl)cc1Cl)C(=O)[C@H](CC(=O)NCCCN1CCCC1=O)C2 | ? | -17 | 4 | ? | 9 | 1%
CCOC(=O)C1CCCN(C(=O)c2ccc(S(=O)(=O)NCc3ccco3)cc2)C1 (stereo not given) | ? | 5 | 2 | -29% | 10 | -3%
Cc1nn(-c2ccccc2)nc1C(=O)Nc1cccc(C(=O)NC2CC2)c1 | ? | 9 | 2 | 15µM* | 28 | -9%
O=C(Nc1ccc(-c2nc3cc(NC(=O)c4cccs4)ccc3o2)cc1)c1cccs1 | 11µM* | 4 | 5 | 13µM* | -20 | ?
CCOC(=O)N1CCN(CC(=O)Nc2sccc2C#N)CC1 | 21µM* | 68 | -3 | 15µM* | 4 | 2%
O=C(CN1C(=O)NC(c2ccccc2)(c2ccccc2)C1=O)NCc1ccco1 | 5% | -13 | 1 | -11% | -6 | 0%
Cn1c(SCC(=O)N2c3ccccc3CCc3ccccc32)nnc1-c1ccc(O)cc1 | -9% | -7 | -6 | -23% | -14 | 1%
